The panel holds about 83,000 compounds, 20% with a hit somewhere; the sample as a whole holds those more often.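 Single-dose data. Exposure time 48 hours. Values below 10 considered active.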 Values without a mark were called inactive. Activity calls are given as the source filed them.
Key:
Test in all cases: NCI-60 one-dose screen, 48 h (100 = growth as untreated, 0 = no growth, -100 = all killed)
Settings in all cases: 10 µM unless noted
SR leukemia = tested on: SR leukemia
RPMI-8226 leukemia = tested on: RPMI-8226 leukemia
OVCAR-8 ovarian = tested on: OVCAR-8 ovarian
OVCAR-5 ovarian = tested on: OVCAR-5 ovarian
OVCAR-4 ovarian = tested on: OVCAR-4 ovarian
SK-OV-3 ovarian = tested on: SK-OV-3 ovarian
IGROV1 ovarian = tested on: IGROV1 ovarian
OVCAR-3 ovarian = tested on: OVCAR-3 ovarian
HS 578T breast = tested on: HS 578T breast
NCI/ADR-RES ovarian = tested on: NCI/ADR-RES ovarian

| Structure (SMILES) | growth (SR leukemia) | growth (RPMI-8226 leukemia) | growth (OVCAR-8 ovarian) | growth (OVCAR-5 ovarian) [%] | growth (OVCAR-4 ovarian) | growth (SK-OV-3 ovarian) | growth (IGROV1 ovarian) | growth (OVCAR-3 ovarian) | growth (HS 578T breast) | growth (NCI/ADR-RES ovarian) |
| --- | --- | --- | --- | --- | --- | --- | --- | --- | --- | --- |
| COc1c(B(O)O)cc(F)cc1-c1nc2ccc3[nH]ncc3c2c2c1COCC2 | 43.4% | 31.5% | 51.5% | 90.3 | 102% | 82.8% | 57.8% | 64.1% | 9.63% (active) | 93.9% |
| COc1ccc(NC(=O)Cn2c(/C=C/c3cccc(Br)c3)nc3ccccc3c2=O)cc1 | 78.3% | 42.5% | 14.4% | 47.6 | -45.7% (active) | 36.4% | 49.8% | 36.3% | -0.494% (active) | 31.2% |
| CN1CCN(CCS(=O)(=O)Nc2cc(-c3ccc4ncnc(Nc5ccc(F)c(Cl)c5)c4c3)cnc2Cl)CC1 | -45.4% (active) | 75.2% | 22.4% | 16 | 32.3% | 3.06% (active) | -34.8% (active) | -31.7% (active) | -23.3% (active) | 78.4% |
| CS(=O)(=O)Nc1cncc(-c2ccc3ncnc(NCc4ccccc4)c3c2)c1 | 6.25% (active) | 52% | 49.2% | 42.6 | 44.8% | 67.6% | 4.57% (active) | 33.6% | -5.05% (active) | 89% |
| CN1C(=O)/C(=C\C(=O)c2cc3ccccc3oc2=O)c2ccccc21 | 38% | 62.3% | 47.3% | 84.3 | 74.8% | 80.8% | 82.3% | 51.8% | 57.3% | 53.3% |
| Clc1ccc(CNc2nc(SCCN3CCOCC3)nc3c2cnn3CC(Cl)c2ccc(Br)cc2)cc1 (stereo not given) | -14.9% (active) | 1.89% (active) | 44.3% | 75.5 | 44.6% | 62.5% | 67.9% | 56.5% | 49.4% | 34.5% |
| O=C(CSc1nc2sc3c(c2c(=O)n1-c1ccc(Cl)cc1)CCCC3)NNC(=O)c1ccc(F)cc1 | 46.3% | 83.2% | 35.4% | 73.8 | 83.9% | 90.5% | 63.3% | 119% | 79.9% | 77.6% |
| COc1ccc(-c2nc3ccccc3n2CC(=O)N=Nc2c(O)[nH]c3ccc(OC)cc23)cc1 | 0.469% (active) | 52% | 6.22% (active) | 86.8 | 50.8% | 104% | 45.7% | 35.5% | 30.3% | 48% |
| O=C(CSc1nnc(-c2ccc(-c3nc4ccccc4[nH]3)cc2)o1)Nc1ccccc1 | 34.1% | 56.5% | 31.5% | 86 | 94% | 84.7% | 85% | 92.2% | 70.9% | 76.3% |
| N/C(=N\c1nc2ccccc2s1)NC(=O)Nc1ccccc1F | 20.8% | 15.8% | 10.6% | 31.4 | 49.6% | -1.47% (active) | 37.5% | 7.03% (active) | 7.56% (active) | -14.8% (active) |
| C/C(=N/O)c1ccc(NC(=O)CSc2nnc(-c3ccc4nc(-c5ccc(Cl)cc5)[nH]c4c3)o2)cc1 | 24% | 54.4% | 1.29% (active) | 118 | 101% | 117% | 102% | 84.7% | 12.7% | 101% |
| O=C(N/N=C/c1ccc(Cl)cc1)c1ccc(OCc2nc3ccc(Cl)cc3[nH]2)cc1 | 3.65% (active) | 40.3% | -12.1% (active) | 35.4 | -8.33% (active) | 14.5% | 15.4% | -20.3% (active) | 25.2% | 45.4% |
| Cc1cc(C(NC(=O)CCCCCNc2cccc3c2C(=O)N(C2CCC(=O)CC2=O)C3=O)c2cccc(N(C)C)c2)c(O)c2ncccc12 (stereo not given) | 25.3% | 15.6% | 2.18% (active) | 38.1 | 33.2% | -2.15% (active) | 1.63% (active) | 16.3% | 19.6% | 50.6% |

— PubChem BioAssay (NCI)
